# In PubChem BioAssay:
# Calls of active or inactive are those of the source.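 How the source made its calls, unless noted: active means inhibition at or above 50% at 10 µM; inactive means inhibition below 50%.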
# Key:
# [1] = inhibitors of TNFa-induced NFkB p65 translocation, primary screen, imaging, HUVEC, MLSMR starter and 10KST1 sets (AID 438;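 active means inhibition above 20% together with a positive visual image hit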;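 further: compound added about 3h40 before a 20 min TNFalpha stimulation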;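 on inhibition: signal is the nuclear over cytoplasmic p65 intensity ratio per well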); settings: HUVEC TNFa-induced p65 nuclear translocation; cell count: measured here: nuclei count (cytotoxicity indicator), at 2.08 µM; inhibition: at 2 µM, stronger effect = higher value, 0% TNFa-plus-vehicle, 100% no-TNFa wells
# [2] = reduction of polyQ htt aggregates in cells – imaging, exon1htt(103Q)mCFP cells, high-content imaging, primary screen (AID 483;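 active means visual image review flags a hit and inhibition of aggregation exceeds 20%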;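 further: compound exposure lasted 3 days before fixation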;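 on nuclei count: percent of the per-plate median nuclei count of sample wells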); settings: exon1htt(103Q)mCFP cell line, aggregate imaging, at 2 µM; inhibition of aggregation: stronger effect = higher value; nuclei count: measured here: cell count, toxicity
# [3] = endothelial E-selectin expression blockers – imaging, HUVEC, immunofluorescence, MLSMR starter and 10KST1 sets, primary screen (AID 487;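 active means visually confirmed hit in the image check and inhibition above 20%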;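 on inhibition: signal is fraction of cell area covered by stained E-selectin grains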;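 on nuclei count: 100% = median nuclei count of all wells on the same plate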); settings: HUVEC TNFalpha-induced E-selectin immunofluorescence imaging, at 2 µM; inhibition: stronger effect = higher value; nuclei count: measured here: cell number, toxicity
# [4] = target: Voltage-gated potassium channel subunit beta-2 (Rattus norvegicus) (UniProt P62483); experiment: inhibitors of rat Kvbeta2 reductase activity – biochemical, NADPH fluorescence, primary screen (AID 622;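 active means fluorescence slope higher than the sample average by over 3 SD, cut at about -0.22 in these data, passing the limit was not always enough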;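 further: slope of raw intensity against log time taken from 70 to 1610 s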); settings: recombinant KvBeta, 4-cyanobenzaldehyde reduction, at 10 µM, stronger effect = higher value
# Voltage-gated potassium channel subunit beta-2 (Rattus norvegicus), sequence (P62483 whole entry, looked up): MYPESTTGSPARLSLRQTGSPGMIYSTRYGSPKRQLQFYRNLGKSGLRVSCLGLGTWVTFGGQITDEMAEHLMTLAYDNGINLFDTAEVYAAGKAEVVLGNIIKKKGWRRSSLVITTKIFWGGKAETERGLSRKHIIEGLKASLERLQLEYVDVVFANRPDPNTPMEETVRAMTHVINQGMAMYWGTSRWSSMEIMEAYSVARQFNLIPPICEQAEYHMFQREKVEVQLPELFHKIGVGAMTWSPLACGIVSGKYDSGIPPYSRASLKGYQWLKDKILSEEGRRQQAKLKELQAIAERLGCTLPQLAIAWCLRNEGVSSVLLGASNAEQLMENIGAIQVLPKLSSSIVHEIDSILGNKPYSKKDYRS
# [5] = target: Voltage-gated potassium channel subunit beta-2 (Rattus norvegicus) (UniProt P62483); experiment: enhancers of rat Kvbeta2 NADPH turnover – biochemical, NADPH fluorescence, primary screen (AID 623;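 active means NADPH fluorescence slope more negative than the mean of all samples by about 3 SD, 99.7% confidence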;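 further: fluorescence intensity change per second fitted from 20 to 320 s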); settings: Recombinant KvBeta, NADPH fluorescence decrease slope, 10 min; at 10 µM; stronger effect = lower value
# [6] = target: Alpha-2C adrenergic receptor (Homo sapiens) (UniProt P18825); experiment: compounds altering alpha2C-coupled GIRK flux – cell-based, HEK293 alpha2C/GIRK1/2, thallium flux, primary screen (AID 624;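 active means fluorescence slope after compound addition differing from the mean of all screened samples at 99.7% confidence, in either direction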;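 further: slope of fluorescence ratio to pre-addition baseline per second over 15 to 24 s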); settings: thallium flux BTC fluorescence, at 10 µM, actives lie on both sides
# Alpha-2C adrenergic receptor (Homo sapiens), sequence (P18825 whole entry, looked up): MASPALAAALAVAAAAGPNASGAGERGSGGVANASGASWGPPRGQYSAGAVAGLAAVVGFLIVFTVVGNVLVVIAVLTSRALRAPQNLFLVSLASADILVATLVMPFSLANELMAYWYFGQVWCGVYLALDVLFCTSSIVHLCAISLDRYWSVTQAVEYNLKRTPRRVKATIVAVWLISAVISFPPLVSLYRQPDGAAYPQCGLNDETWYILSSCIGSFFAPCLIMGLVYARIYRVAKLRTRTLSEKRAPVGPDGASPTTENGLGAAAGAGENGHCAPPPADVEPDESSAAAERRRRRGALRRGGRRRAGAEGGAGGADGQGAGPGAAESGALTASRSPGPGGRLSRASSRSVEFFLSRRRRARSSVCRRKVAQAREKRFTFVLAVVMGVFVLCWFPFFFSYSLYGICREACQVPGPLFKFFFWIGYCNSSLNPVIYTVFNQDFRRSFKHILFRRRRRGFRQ
# [7] = blockers of RIG-like receptor reporter activation – cell-based, Sendai virus stimulus, luciferase, 10K MLSCN set, TLR/RLR signaling modifier project, primary screen (AID 602276); settings: HEK293 RL24 IRF3 luciferase reporter, at 10 µM, stronger effect = higher value;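 further: firefly luciferase from ISG56 promoter only with Renilla not read in this screen; 0% = Sendai virus plus DMSO and 100% = medium plus DMSO without virus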
# [8] = TLR3 IRF3 reporter activation blockers – cell-based, poly I:C stimulus, luciferase, 10K MLSCN set, primary screen (AID 602277;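 active means inhibition of the reporter signal at or above 50%; inactive means inhibition below 50%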); settings: HEK293-TLR3 RL24 IRF3 luciferase reporter, at 10 µM, stronger effect = higher value
SMILES,cell count [1],inhibition [1],inhibition of aggregation [2],nuclei count [2] [%],inhibition [3],nuclei count [3] [%],fluorescence slope [4],NADPH fluorescence slope [5],slope [6],inhibition [7],inhibition [8]
CCOC(=O)c1sc2nc(SCC#N)n(CCCN3CCCC3=O)c(=O)c2c1C,399,3.4% (inactive),-11.9% (inactive),89.9,49% (inactive),96.1,-0.461 (inactive),-6.7e-05 (inactive),0.00586 (inactive),4.69% (inactive),-8.03% (inactive)
CCOC(=O)Cc1csc(NC(=O)CSc2nnc(C3CC3)n2C)n1,670,-11.2% (inactive),2.2% (inactive),110,18.1% (inactive),102,-0.265 (inactive),-5.6e-05 (inactive),0.0044 (inactive),10.5% (inactive),17.5% (inactive)
COc1ccc(C2(C(=O)Nc3cc(C)on3)CCOCC2)cc1,312,0.4% (inactive),10.1% (inactive),108,-51.8% (inactive),134,-0.388 (inactive),-4.8e-05 (inactive),0.00489 (inactive),13.8% (inactive),5.89% (inactive)
CC(C)COC(=O)C(C#N)c1nc2ccccc2nc1N1CCN(Cc2ccccc2)CC1 (configuration not stated),296,4.2% (inactive),3.4% (inactive),91.2,17.8% (inactive),87,-0.425 (inactive),8.1e-06 (inactive),0.00589 (inactive),14.6% (inactive),7.75% (inactive)
Nc1scc(-c2ccncc2)c1Cl,349,-0.2% (inactive),23% (inactive),94.4,-2.4% (inactive),107,-0.386 (inactive),1.9e-05 (inactive),0.00535 (inactive),-19.6% (inactive),-65.9% (inactive)
C=CCOC(=O)C1=C(C)NC(=O)NC1c1cn(-c2ccccc2)nc1-c1cccs1 (configuration not stated),663,-18.8% (inactive),13.7% (inactive),87.3,-7.6% (inactive),110,-0.332 (inactive),-5.4e-05 (inactive),0.00533 (inactive),14.3% (inactive),14.3% (inactive)
O=C(C1CCC(CNS(=O)(=O)c2cccc3cccnc23)CC1)N1CCCC1 (configuration not stated),711,5.5% (inactive),-15.3% (inactive),67.8,-43.8% (inactive),112,-0.549 (inactive),-1.6e-05 (inactive),0.00608 (inactive),-0.546% (inactive),14.6% (inactive)
Cc1cc(C)n(C(=O)CCCCCC(=O)n2nc(C)cc2C)n1,440,5.5% (inactive),1.5% (inactive),116,-195% (inactive),116,-0.524 (inactive),8.7e-06 (inactive),0.0053 (inactive),18.5% (inactive),26.3% (inactive)
CCOC(=O)Cn1c(N2CCOCC2)nc2c1c(=O)[nH]c(=O)n2C,673,-8.7% (inactive),-18.2% (inactive),118,-0.1% (inactive),107,-0.415 (inactive),-6.2e-05 (inactive),0.00268 (inactive),9.13% (inactive),21.5% (inactive)
COc1ccc2c(c1)C1(Nc3ccccc3-c3nc4ccccc4n31)C(=O)N2 (configuration not stated),240,5.7% (inactive),11.7% (inactive),78,13.2% (inactive),110,-0.493 (inactive),-4.6e-05 (inactive),0.00486 (inactive),17.4% (inactive),36.3% (inactive)
Cc1nn(-c2nc3ccccc3s2)c(C)c1Oc1ccccc1O,591,-9.8% (inactive),-19.1% (inactive),107,-154% (inactive),161,-0.437 (inactive),-2.9e-06 (inactive),0.00527 (inactive),2.14% (inactive),-97.7% (inactive)
N#CC1=C(N)N(c2ccccc2)C(c2ccco2)C1(C#N)C#N (configuration not stated),322,2% (inactive),-3.9% (inactive),103,3.9% (inactive),107,-0.427 (inactive),-1.7e-05 (inactive),0.00559 (inactive),1.35% (inactive),9.78% (inactive)
CC(=O)c1cccc(NC(=O)CCNS(=O)(=O)c2cccc3nsnc23)c1,439,-3.5% (inactive),-17.6% (inactive),104,-46.7% (inactive),107,-0.539 (inactive),-3e-05 (inactive),0.00543 (inactive),11.2% (inactive),17.2% (inactive)
CCOC(=O)N1CCN(c2nc(-c3ccc(Cl)cc3)cs2)CC1,256,7.4% (inactive),7.8% (inactive),80.8,-94.3% (inactive),113,-0.35 (inactive),-3.8e-05 (inactive),0.00625 (inactive),-3.5% (inactive),-38.7% (inactive)
COc1ccc(C2C(C(C)=O)=C(O)C(=O)N2C)c(OC)c1 (configuration not stated),464,3.8% (inactive),-2.5% (inactive),116,-48.3% (inactive),136,-0.461 (inactive),-1.6e-05 (inactive),0.00277 (inactive),5.02% (inactive),32% (inactive)
CCOC(=O)N1CCN(Cc2ccccc2F)CC1,485,-3.8% (inactive),15.1% (inactive),91.4,-26% (inactive),91.5,-0.581 (inactive),-2e-05 (inactive),0.00418 (inactive),12.5% (inactive),13.4% (inactive)
O=C(c1ccco1)N1CCN(S(=O)(=O)c2ccc(C3CCCCC3)cc2)CC1,400,7.2% (inactive),-1.8% (inactive),102,-44.9% (inactive),109,-0.501 (inactive),-3.8e-05 (inactive),0.00443 (inactive),-0.0986% (inactive),-28.6% (inactive)
O=c1oc2c3c4c(cc2cc1-c1nc2ccccc2[nH]1)CCCN4CCC3,451,5.9% (inactive),94.7% [may fluoresce] (active),112,-25.7% (inactive),121,-0.308 (inactive),1.6e-05 (inactive),0.00239 (inactive),-24.1% (inactive),-107% (inactive)
COC(=O)CN1C(=O)C(O)(CC(=O)c2ccc(C)cc2)c2cc(Br)ccc21 (configuration not stated),612,2.9% (inactive),-6% (inactive),94.5,-49.2% (inactive),113,-0.436 (inactive),-4.5e-05 (inactive),0.00497 (inactive),4.14% (inactive),-1.15% (inactive)
Cc1cc(C)cc(NS(=O)(=O)c2ccc3[nH]c(=O)[nH]c3c2)c1,378,-5.5% (inactive),2.4% (inactive),112,-23.4% (inactive),115,-0.392 (inactive),4.9e-07 (inactive),0.00328 (inactive),16.1% (inactive),36.9% (inactive)
Fc1cccc2sc(Nc3nnc(-c4ccco4)o3)nc12,404,-3.6% (inactive),2.5% (inactive),109,-0.9% (inactive),94.5,-0.501 (inactive),-4.9e-05 (inactive),0.0148 (active),-39.7% (inactive),-83% (inactive)
CC(=O)c1ccc(NC(=O)CSc2nnc(-c3ccoc3C)n2Cc2ccccc2)cc1,366,-4.2% (inactive),5.2% (inactive),98.2,-35.8% (inactive),99.5,-0.432 (inactive),-2e-09 (inactive),0.00468 (inactive),-9.45% (inactive),-12% (inactive)
OC(CN1CCCCC1)Cn1c(C(F)(F)F)nc2ccccc21 (configuration not stated),730,-17.7% (inactive),25.1% (inactive),122,-98.5% (inactive),95.5,-0.362 (inactive),-7.1e-05 (inactive),0.00651 (inactive),12.8% (inactive),24.9% (inactive)
CCOc1ccc(Cn2nnc(C(=O)Nc3ccc(OC)cc3OC)c2N)cc1,720,-6.1% (inactive),7.2% (inactive),108,-9.7% (inactive),106,-0.49 (inactive),-3.6e-05 (inactive),0.00559 (inactive),-5.26% (inactive),-8.45% (inactive)
O=C(C1=C(O)C(=O)N(Cc2ccccc2)C1c1ccncc1)c1ccco1 (configuration not stated),382,8.3% (inactive),-3.4% (inactive),116,-216% (inactive),143,-0.192 (inactive),2.5e-06 (inactive),0.0062 (inactive),-5.31% (inactive),2.12% (inactive)
CN1C(=O)C(O)(CC(=O)c2ccccc2O)c2cc(Br)ccc21 (configuration not stated),608,3.4% (inactive),-2.8% (inactive),63.4,-59.3% (inactive),124,-0.439 (inactive),-6e-05 (inactive),0.00404 (inactive),7.07% (inactive),55.8% (active)
O=C(CSc1nc(O)cc(=O)n1-c1ccccc1)N1CCCCC1,635,-8.1% (inactive),-16.4% (inactive),103,-85.5% (inactive),109,-0.536 (inactive),-5.1e-05 (inactive),0.00543 (inactive),12.3% (inactive),21% (inactive)
